Molecules are shown by their SMILES. Several values for one entry are separate records, joined by “and”; a condition that tells them apart may be missing. Equal values may be shown once. In all, about 320,000 compounds went through this assay and about 2,100 (0.66%) were called active. Another 53% or so got no clear call; they are omitted. Calls follow the shape of the dose curve; as a rule, active = well fitted inhibition curve with a large enough effect in the signal ratio, with a control signal flat (not every such curve was filed as active); inconclusive = small, poorly fitted or top-dose-only effect, or effect the other way, or a change in a side signal; inactive = flat fitted curve, though single readings scatter; the % refers to the signal ratio. For the sample, actives were picked, then their nearest neighbours and some compounds at random.
Potency is read from the fitted curve at half-maximal effect.

A short description of the assay: qHTS Assay for Lipid Storage Modulators in Drosophila S3 Cells.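 As to cell number change: cells counted by Cell Tracker Red CMTPX staining in the red channel.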 As to lipid storage change, negative = inhibition: % is scaled to controls: 0 for no effect and ±100 for the full control effect. The conditions noted are these: BODIPY lipid droplet fluorescence, 18-24 h, cells fed with added oleic acid; cell number change: measured here: cell count max response; series mostly up to 46.1 µM; lipid storage change, negative = inhibition: at the top concentration. From the text: NIH Molecular Libraries Probe Production Centers Network [MLPCN] NIH Chemical Genomics Center [NCGC] MLPCN Grant: 1 R03 MH085686-01 Assay Submitter (PI): Beller, Mathias; Max-Planck-Institut fur Biophysikalische Chemie NCGC Assay Overview: Storing lipids as a reservoir for energy or the anabolism of elementary metabolites is a common feature of probably all cells and is conserved from bacteria to humans. The universal cellular lipid storage organelle is the so-called lipid storage droplet (LD). Although ubiquitous, LDs share a simple structure composed of a hydrophobic core that harbors the storage lipids, which is shielded by a droplet-specific phospholipid monolayer to which proteins are attached. The current model of LD biogenesis involves an incorporation of the lipid core into the membrane leaflets of the endoplasmic reticulum (ER) followed by a subsequent budding-like maturation of a LD, which ultimately pinches off. Once released, LD volume can increase by localized lipogenesis or fusion of existing droplet. Storage lipids are re-mobilized enzymatically by lipase activity. Lipase regulation in the adipocyte is heavily studied and involves multiple components including catecholamine signaling, the LD-associated proteins Perilipin and comparative gene identification (CGI-58) and at least two lipases named hormone sensitive lipase (HSL) and adipocyte triglyceride lipase (ATGL). LD regulation outside of the adipocyte is poorly understood and only few components are known. However, there is an urgent need to learn more about ectopic fat depots as mislocalized storage of lipids, for example in the liver or muscle, is an eminent health problem associated with insulin resistance or the metabolic syndrome. We developed a laser-scanning cytometer assay to enable 1,536-well screening and combined the results of the small molecules screen with an RNAi database based on lipid storage.
Triacsin C (Sigma-Aldrich T-4540), an inhibitor of long-chain fatty acyl CoA synthetase that blocks synthesis of triglycerides, was used as a positive control for lipid under-storage. A total of 23 nL of compound solution of different concentrations were transferred to the assay plates using a Kalypsys pin tool equipped with a 1,536-pin array containing 10-nL slotted pins (FP1S10, 0.457-mm diameter, 50.8 mm long; V&P Scientific). One microliter of oleic acid (400 uM) was added, and the plate was lidded with stainless steel rubber gasket lined lids containing pinholes. […] Fluorescence was detected by excitation of the fluorophores with a 488-nm laser on an Acumen Explorer (TTP Lab Tech). The total intensity in channel 2 (500-530 nm) reflected lipid droplet accumulation. Cells were detected using channel 3 (575-640 nm) with 5-um width and 100-um depth filters. The ratio of the number of objects in PMT channel 2 over the number of objects in PMT channel 3 was also calculated. Percent activity was computed relative to an internal control (100% inhibited lipid droplet deposition due to the presence of 20 uM Triacsin C), which was added to 32 wells/plate.
A general note: In qHTS, concentration-response curves come from the screen itself.
Regarding `N#Cc1nc(Cc2ccccc2)oc1N1CCCC1`, the “lipid storage change, negative = inhibition” value was -16.8% (inactive) and the cell number change was determined as -9.44%.

Regarding `CN1/C(=C\C=Nc2ccc3ccccc3c2)C(C)(C)c2ccccc21`, the “lipid storage change, negative = inhibition” value is -22.9% (inactive) and the cell number change is 6.9%.

On to `CSC1=NC(NCCCO)c2c(sc3c2CC(C)(C)OC3)N1` (stereo unspecified), for which the “lipid storage change, negative = inhibition” value was 21.6% (inactive) and the cell number change was determined as -5.44%.

Turning to `CC(=O)NC12CC3CC(C1)CC(C(=O)Nc1nc4ccc(S(C)(=O)=O)cc4s1)(C3)C2`, the “lipid storage change, negative = inhibition” value was 4.01% (inactive) and the cell number change was -1.02%.

Regarding `Cc1ccccc1NC(=O)NC1(C(=O)NCCCN2CCOCC2)CCCCC1`, the “lipid storage change, negative = inhibition” value was -7.96% (inactive) and the cell number change was -17.7%.

Regarding `COC(=O)c1ccc(CON2C(=O)c3ccccc3C2=O)cc1`, the compound was called inactive and the cell number change is -3.96%.

With `C/C(=N\N=C\c1cccc(F)c1)c1nnn(-c2nonc2N)c1C`, the outcome was inactive and the cell number change is -1.27%.

As for `CCOc1ccccc1C(=O)N[C@H](C(=O)OCc1cc(=O)oc2cc(C)ccc12)C(C)C`, the “lipid storage change, negative = inhibition” value was 21.6% (inactive) and the cell number change was 1.89%.

For `O=C(C1=C(O)C(=O)N(CCCn2ccnc2)C1c1ccccc1)c1ccco1` (stereo unspecified), the “lipid storage change, negative = inhibition” value was -22.1% (inactive) and the cell number change is -0.647%.

For the compound `COc1ccc2nc(NC(=O)CCN3C(=S)NC(C)(C)CC3C)sc2c1` (stereo unspecified), the “lipid storage change, negative = inhibition” value was 1.37% (inactive).

`O=C1C=Cc2ccccc2/C1=C/c1[nH]c(=O)[nH]c1O`: the “lipid storage change, negative = inhibition” value was 5.67% (inactive) and the cell number change was determined as 1.79%.

Take `Nn1c(SCC(=O)Nc2ccccc2)nnc1-c1cccnc1`: the call was inactive.

Take `Cc1ccc(S(=O)(=O)N/N=c2\oc3ccccc3cc2C(=O)Nc2cccc(C)c2)cc1`: the compound was called inactive and the cell number change is -24.3%.

For the compound `COc1cccc(NC(=O)C(=O)NCCC2CCCCN2S(=O)(=O)c2cccs2)c1` (stereo unspecified), the lipid storage change, negative = inhibition is -10.7% [at 0.0737 µM] (inactive).

For `O=C(N[C@@H](Cc1ccccc1)C(=O)OCc1ccccc1)c1nc[nH]c1C(=O)N[C@@H](Cc1ccccc1)C(=O)OCc1ccccc1`, the Potency was 3.26 µM (active).

`O=C(C1=C(O)C(=O)N(c2ncccn2)C1c1ccc(Cl)cc1)c1ccco1` (stereo unspecified): the “lipid storage change, negative = inhibition” value was -11.9% (inactive) and the cell number change was 8.73%.

For `CCN1CCN(Cc2ccc(OCc3ccccc3)c(OC)c2)CC1`, the “lipid storage change, negative = inhibition” value was -9.35% (inactive) and the cell number change was -5.92%.

Turning to `COc1ccc(OC)c(/C=C/C(=O)N2CCN(S(=O)(=O)c3cc(C)ccc3C)CC2)c1`, the “lipid storage change, negative = inhibition” value was 11.1% (inactive) and the cell number change amounted to 6.55%.

For the compound `Cc1cccc(NC(=O)c2ccc([N+](=O)[O-])o2)c1`, the Potency is 13 µM (active) and the cell number change turned out to be 3.29%.

As for `COc1ccc(-n2c(C)cc(/C=C3\SC(=S)N(Cc4ccco4)C3=O)c2C)cc1`, the “lipid storage change, negative = inhibition” value was -4.8% (inactive) and the cell number change was -10.6%.

For `O=[N+]([O-])c1ccc(N/N=C/c2sc(N3CCOCC3)nc2-c2ccccc2)c(S(=O)(=O)Nc2ccccc2Cl)c1`, the Potency was 1.03 µM (active).

On to `O=C(O)CCc1ccc(-c2ccc(F)cc2)n1Cc1ccco1`, for which the “lipid storage change, negative = inhibition” value is 3.2% (inactive) and the cell number change is -0.476%.

Turning to `CN(C)CCCCOc1ccccc1-c1ccccc1`, the “lipid storage change, negative = inhibition” value was -7.9% (inactive) and the cell number change stood at -4.23%.

As for `O=C(NC(Cc1ccccc1)C(=O)O)/C(=C/c1ccco1)NC(=O)c1cccc([N+](=O)[O-])c1` (stereo unspecified), the “lipid storage change, negative = inhibition” value is -3.12% (inactive) and the cell number change was determined as -0.0963%.

Turning to `CN(c1ccccc1)S(=O)(=O)c1ccc(C(=O)OCC(=O)N2CCOCC2)cc1`, the outcome was inactive.

For the compound `CS(=O)(=O)N(Cc1ccccc1)c1ccc(C(=O)N2CCc3ccccc3C2)cc1`, the “lipid storage change, negative = inhibition” value was -15.5% (inactive) and the cell number change is 13.2%.

As to `Cc1ccc2c(c1)/C(=C/c1ccc(F)cc1)C(=O)N2`, the “lipid storage change, negative = inhibition” value was 22% (inactive) and the cell number change is 18%.

For `O=C(NNC(=O)c1cccc(S(=O)(=O)N2CCN(c3ccccc3)CC2)c1)c1ccc(Cl)cc1`, the “lipid storage change, negative = inhibition” value was 2.76% (inactive) and the cell number change is -1.16%.

Turning to `COCCn1c(Cc2ccccc2)nnc1SCC(=O)Nc1cc(C)on1`, the “lipid storage change, negative = inhibition” value is -1.8% (inactive).

On to `O=C(NCCOC(=O)C1COc2ccccc2O1)C1COc2ccccc2O1` (stereo unspecified), for which the “lipid storage change, negative = inhibition” value was -28.4% (inactive).

On to `COc1ccccc1NS(=O)(=O)c1ccc2c(c1)CCN2C(=O)CCC(=O)O`, for which the “lipid storage change, negative = inhibition” value is 11.3% (inactive) and the cell number change was 0.926%.

For the compound `CCN(CC)CCCN1C(=O)C(O)=C(C(=O)c2sc(C)nc2C)C1c1ccc(C)o1` (stereo unspecified), the “lipid storage change, negative = inhibition” value is 0.201% (inactive) and the cell number change worked out at 0.178%.

On to `CC(C(=O)O)c1cccc(C(=O)c2ccccc2)c1` (stereo unspecified), for which the Potency was 23% and -14%.

`Cc1ccc(S(=O)(=O)NN2C(=O)c3ccccc3NC2c2ccccc2)cc1` (stereo unspecified): the “lipid storage change, negative = inhibition” value is 0.893% (inactive) and the cell number change was 14.4%.

With `Cc1cccc(N(CC(N)=O)C2SC(=O)NC2=O)c1` (stereo unspecified), the “lipid storage change, negative = inhibition” value was -0.47% (inactive) and the cell number change is 8.77%.

On to `CCCCCCCCCCCCOC(=O)C[N+](C)(C)C`, for which the outcome was inactive and the cell number change was -12.3%.

Regarding `CN1C(CC(=O)c2ccccc2)CCCC1CC(O)c1ccccc1` (stereo unspecified), the Potency was 18.4 µM (active) and the cell number change came out at -3.64%.

With `N#CC(C(=O)O)=C1CCCC1`, the Potency was 23.1 µM (active) and the cell number change worked out at -10.5%.

Turning to `Nc1cc(C(=O)O)c(Oc2ccc(Cl)cc2Cl)cc1C(=O)O`, the “lipid storage change, negative = inhibition” value is -11.9% (inactive) and the cell number change was -11.5%.

With `CN1CCC(N(C)CC(O)c2ccccc2)CC1` (stereo unspecified), the “lipid storage change, negative = inhibition” value was -18.8% (inactive) and the cell number change worked out at -4.15%.

As to `O=C(c1cccc(Cl)c1)N1CCCC(C(=O)N2CCCCCC2)C1` (stereo unspecified), the “lipid storage change, negative = inhibition” value was -16.5% (inactive) and the cell number change stood at -0.867%.

On to `COc1ccc(NC(=O)c2ccc(C)cc2)c[n+]1[O-]`, for which the “lipid storage change, negative = inhibition” value was 1.42% (inactive) and the cell number change was 9.2%.

`CSc1nnc(C(C)c2ncc(C(F)(F)F)cc2Cl)n1C` (stereo unspecified): the “lipid storage change, negative = inhibition” value is 10.3% (inactive) and the cell number change stood at 29.4%.

As to `COc1ccc(CCNC(=O)Cn2cccc2C(=O)c2ccccc2C)cc1OC`, the Potency is 20.6 µM (active) and the cell number change was -20.4%.

Regarding `CCOCCCNc1c2c(nc3cc(-c4ccc(F)cc4)nn13)CCC2`, the “lipid storage change, negative = inhibition” value was 1.43% (inactive) and the cell number change is 9.58%.

As for `O=C(Nc1ccccc1Cl)c1ccccc1`, the “lipid storage change, negative = inhibition” value was -0.566% (inactive) and the cell number change was 0.403%.

`O=S(=O)(Nc1cccnc1)c1ccc(Br)c2ccccc12`: the Potency is 7.31 µM (active) and the cell number change came to -5.22%.

With `CC(C)OC(=O)n1c(=S)oc2ccccc21`, the “lipid storage change, negative = inhibition” value was -0.711% (inactive) and the cell number change was -3.93%.

As for `O=C1Nc2c(c(=O)[nH]c(=O)n2-c2ccccc2F)C(C(F)(F)F)(C(F)(F)F)N1`, the “lipid storage change, negative = inhibition” value was -3.91% (inactive) and the cell number change was 12.5%.

As for `COCC(C)NC(=O)C(C)N1c2cccc3cccc(c23)S1(=O)=O` (stereo unspecified), the “lipid storage change, negative = inhibition” value was -19% (inactive) and the cell number change was 3.31%.

(Values after PubChem BioAssay AID2685 (National Center for Advancing Translational Sciences (NCATS), 2010).)
